Values without a mark were called inactive. Results filed as inconclusive are left out. Entries that show only a call come without a potency. Active and inactive are the calls of the source. Unless noted, the call rests on the fitted dose curve; in most records, active means well fitted curve in the direction sought with a large enough effect in the repeat runs; inconclusive means weak or mixed curves; inactive means no such curve, though single readings can be large; an effect the other way counts as inactive or inconclusive.
Columns and labels:
[1] = qHTS assay for small molecule agonists of the p53 signaling pathway (AID 651631; calls by dose curve; further: nearly all actives have a fitted effect of over 15% in size; further: potency means the concentration at half of the fitted maximal effect)
Outline: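 Readout was fluorescence from the LiveBLAzer FRET substrate, applied for 2 h at room temperature after 16 h compound exposure at 37 °C. Cells were the p53RE-bla HCT-116 line, with beta-lactamase driven by p53 response elements.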

[2] = qHTS assay for small molecules that induce genotoxicity in human embryonic kidney cells expressing luciferase-tagged ATAD5 (AID 651632); further: nearly all actives have a fitted effect of over 15% in size
Outline: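 Reporter cells (HEK293T) express luciferase-tagged ATAD5, a protein that accumulates after DNA damage. Treat 16 hr at 37C/5% CO2, add Amplite, wait 30 min at RT, and read luminescence.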

[3] = qHTS assay for small molecule agonists of the p53 signaling pathway - cell viability (AID 651633; calls by dose curve; further: series mostly up to about 83 µM; nearly all actives have a fitted effect of over 30% in size)
Outline: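 p53RE-bla cells, seeded at 4,000 per well and rested 5 h at 37 C/5% CO2, received compounds in DMSO for 16 h at 37 C. CellTiter-Glo was then added, and luminescence was read after 30 min at room temperature to gauge cytotoxicity.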

[4] = qHTS assay for small molecules that induce genotoxicity in human embryonic kidney cells expressing luciferase-tagged ATAD5 - cell viability (AID 651634; calls by dose curve; further: nearly all actives have a fitted effect of over 25% in size; further: potency means the concentration at half of the fitted maximal effect)
Outline: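 Seeding of 2,000 HEK293T ATAD5-luciferase cells per well preceded pin-tool compound transfer. Plates sat 15.5 hr at 37C under 5% CO2, then fluorescence was read after 30 min with CellTiter-Fluor.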

[5] = qHTS assay for small molecule disruptors of the mitochondrial membrane potential - cell viability (AID 720634; calls by dose curve; further: nearly all actives have a fitted effect of over 20% in size; further: potency means the concentration at half of the fitted maximal effect)
Outline: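 Measuring cytotoxicity alongside mitochondrial potential, the screen quantified ATP by luminescence in HepG2 cells after 1 hr compound incubation and a 30 min room-temperature CellTiter-Glo step.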

[6] = qHTS assay for small molecule disruptors of the mitochondrial membrane potential (AID 720635); further: potency means the concentration at half of the fitted maximal effect
Outline: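 HepG2 cells (2,000/well) attached overnight at 37C, then took compound for 1 hr at 37C, 5% CO2. Mito-MPS dye was added for 30 min; fluorescence was read at 490/535 nm (monomers) and 540/590 nm (aggregates).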

[7] = qHTS assay to test for compound auto fluorescence at 590 nm (red) in HepG2 cells (AID 720674)
Outline: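 Rose Bengal sodium served as the red fluorophore standard. HepG2 monolayers (overnight attachment, MEM with 10% FBS) were exposed to test compounds for 1 hr at 37 C and read at Ex 540/Em 590 nm.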

[8] = qHTS assay to test for compound auto fluorescence at 535 nm (green) in HepG2 cells (AID 720675)
[9] = qHTS assay to test for compound auto fluorescence at 460 nm (blue) in HEK293 cells (AID 720678)
Outline: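 Triamterene serves as the blue fluorophore standard. Compound signal at 405/460 nm is read in HEK293 wells (2,000 cells, 10% dialyzed FBS) after overnight treatment at 37C.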

[10] = qHTS assay to test for compound auto fluorescence at 590 nm (red) in HEK293 cells (AID 720679)
Outline: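 We plated HEK293 cells in 10% dialyzed FBS medium, let them adhere for 4-5 hr, then added 23 nL compound. Overnight at 37C and 5% CO2 preceded fluorescence measurement at 540/590nm.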

[11] = qHTS assay to test for compound auto fluorescence at 535 nm (green) in HEK293 cells (AID 720680)
[12] = qHTS assay to test for compound auto fluorescence at 460 nm (blue) in HEK293 cell free culture (AID 720681)
Outline: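 Test compounds were pinned into cell-free culture medium (DMEM with 10% FBS) and fluorescence was read directly at Ex/Em 405/460 nm. Signals were expressed as fluorescence equivalents of triamterene, with DMSO vehicle as control.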

[13] = qHTS assay to test for compound auto fluorescence at 535 nm (green) in HEK293 cell free culture (AID 720682)
Outline: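 Compounds were pin-transferred into cell-free DMEM with 10% FBS, and green fluorescence was read at excitation 485 nm and emission 535 nm. Intensities were expressed as fluorescein-equivalent values.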

[14] = qHTS assay to test for compound auto fluorescence at 590 nm (red) in HEK293 cell free culture (AID 720683)
Outline: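 Tox21 10K library compounds were pinned into cell-free DMEM with 10% FBS and fluorescence was read at excitation 540 nm. Activity is expressed as Rose Bengal sodium equivalency.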

[15] = qHTS assay to test for compound auto fluorescence at 590 nm (red) in HepG2 cell free culture (AID 720684)
Outline: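 Red fluorescence (540 nm excitation, 590 nm emission) was measured after compound transfer into cell-free MEM supplemented with 10% FBS. Values are equivalencies against Rose Bengal sodium.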

[16] = qHTS assay to test for compound auto fluorescence at 460 nm (blue) in HepG2 cell free culture (AID 720685)
Outline: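 Compound (23 nL) or DMSO pinned into cell-free MEM with 10% FBS; blue fluorescence read at 405/460 nm excitation/emission, expressed as auto-fluorescence equivalency to triamterene.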

[17] = qHTS assay to test for compound auto fluorescence at 535 nm (green) in HepG2 cell free culture (AID 720686)
[18] = qHTS assay to test for compound auto fluorescence at 460 nm (blue) in HepG2 cells (AID 720687)
Outline: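 Cells (2,000/well in MEM with 10% FBS) attached overnight at 37 C, then were exposed to compound or DMSO for 1 hr at 37 C, 5% CO2. Fluorescence read at Ex/Em 405/460 nm, expressed as triamterene-equivalent signal.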

[19] = molecular target: Glucocorticoid receptor (Homo sapiens) (UniProt P04150); assay: qHTS assay to identify small molecule agonists of the glucocorticoid receptor (GR) signaling pathway (AID 720691; active means well fitted activation curve with a large enough effect in the signal ratio in the repeat runs, not every such curve was filed as active; the % refers to the signal ratio)
Outline: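 Reporter read-out: fluorescence intensity following 2 h room-temperature LiveBLAzer B/G FRET substrate loading. Prior step: GR-bla HeLa cells held 4 h, then treated 18 h at 37 C.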

[20] = molecular target: Glucocorticoid receptor (Homo sapiens) (UniProt P04150); assay: qHTS assay to identify small molecule antagonists of the glucocorticoid receptor (GR) signaling pathway (AID 720692; active means well fitted inhibition curve with a large enough effect in the signal ratio in the repeat runs, not every such curve was filed as active; the % refers to the signal ratio)
Outline: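 Dexamethasone (5 nM final) stimulated a stably integrated GRE-beta-lactamase reporter in HeLa cells during 18 h co-incubation with compounds; signal was quantified as fluorescence intensity of B/G FRET substrate after 2 h.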

Chain of Glucocorticoid receptor (Homo sapiens) (P04150 whole entry, looked up): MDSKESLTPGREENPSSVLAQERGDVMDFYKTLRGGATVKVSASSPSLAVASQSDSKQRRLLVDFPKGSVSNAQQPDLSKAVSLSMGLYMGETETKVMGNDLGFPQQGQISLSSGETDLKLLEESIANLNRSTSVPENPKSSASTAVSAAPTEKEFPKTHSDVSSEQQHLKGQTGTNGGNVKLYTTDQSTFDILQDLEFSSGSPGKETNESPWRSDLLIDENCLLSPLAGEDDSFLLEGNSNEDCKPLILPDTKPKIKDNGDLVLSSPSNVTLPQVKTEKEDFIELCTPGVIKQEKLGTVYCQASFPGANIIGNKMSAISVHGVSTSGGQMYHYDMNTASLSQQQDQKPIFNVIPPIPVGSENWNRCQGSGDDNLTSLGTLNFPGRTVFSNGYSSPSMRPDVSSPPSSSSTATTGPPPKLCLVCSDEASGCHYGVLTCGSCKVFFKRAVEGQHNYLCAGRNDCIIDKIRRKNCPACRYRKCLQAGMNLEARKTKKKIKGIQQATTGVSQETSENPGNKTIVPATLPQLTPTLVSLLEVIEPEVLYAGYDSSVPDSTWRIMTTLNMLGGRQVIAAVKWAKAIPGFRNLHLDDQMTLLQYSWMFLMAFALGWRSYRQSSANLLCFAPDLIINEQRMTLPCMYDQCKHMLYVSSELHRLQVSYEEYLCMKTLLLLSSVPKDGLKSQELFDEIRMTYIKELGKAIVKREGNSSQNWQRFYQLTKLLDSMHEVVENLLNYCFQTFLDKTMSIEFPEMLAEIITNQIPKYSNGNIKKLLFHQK

| SMILES | Potency [1] | Potency [2] | Potency [3] | Potency [4] | Potency [5] | Potency [6] | Potency [7] | Potency [8] | Potency [9] | Potency [10] | Potency [11] | Potency [12] | Potency [13] | Potency [14] | Potency [15] | Potency [16] | Potency [17] | Potency [18] | Potency [19] | Potency [20] |
| --- | --- | --- | --- | --- | --- | --- | --- | --- | --- | --- | --- | --- | --- | --- | --- | --- | --- | --- | --- | --- |
| CC(=O)c1ccc(C(C)=O)cc1 | inactive | inactive | inactive | inactive | inactive | inactive | inactive | inactive | inactive | inactive | inactive | inactive | inactive | inactive | inactive | inactive | inactive | inactive | inactive | inactive |
| Cc1ccc(C(=O)O)cc1 | inactive | inactive | inactive | inactive | inactive | inactive | inactive | inactive | inactive |  | inactive | inactive | inactive | inactive | inactive | inactive | inactive | inactive |  |  |
| O=[N+]([O-])c1ccc(O)cc1C(F)(F)F | 27.3 µM (active) | inactive | inactive | 27.3 µM (active) | 5.45 µM (active) | 3.44 µM (active) | inactive | inactive | inactive | inactive | inactive | inactive | inactive | inactive | inactive | inactive | inactive | inactive | inactive |  |
| CCOC(=O)Cn1cccc1-c1nc(-c2ccc(OC)cc2)c(-c2ccc(OC)cc2)s1 | 29.8 µM (active) | inactive | inactive | inactive | inactive | inactive | inactive | inactive | inactive | inactive | inactive | inactive | inactive | inactive | inactive | inactive |  | inactive | inactive |  |
| CCCCOC(=O)CO | inactive | inactive | inactive | inactive | inactive | inactive | inactive | inactive | inactive | inactive | inactive | inactive | inactive | inactive | inactive |  | inactive | inactive | inactive | inactive |
| CC(CCc1ccccc1)NCC(O)c1ccc(O)c(C(N)=O)c1 (stereo unspecified) | inactive | inactive | inactive | inactive | inactive | inactive | inactive | inactive | inactive | inactive | inactive | inactive | inactive | inactive | inactive |  | inactive | inactive | inactive |  |

Source: PubChem BioAssay (Tox21)
